Each structure is given as a SMILES string. Where a name gives a salt, the structure may show the parent alone. Some results are limits rather than exact numbers.

Drawing on PMC6792352, “Limited Chemical Structural Diversity Found to Modulate Thyroid Hormone Receptor in the Tox21 Chemical Library” (Environmental Health Perspectives, 2019), this text covers AC50 for 40 compounds.

The test system of the first experiment is thyroid hormone receptor (endogenous TRα and TRβ). Set-up: species or system GH3-TRE-Luc (rat pituitary); GH3-TRE-Luc luciferase reporter, antagonist mode against 1 nM T3, loss of signal, qHTS. As to conditions: read-out: Average AC50 (uM) GH3-TRE-Antag, antagonist mode, 1 nM T3, no GH3 cytotoxicity hit.
For orientation: AC50 means the midpoint of the concentration-response curve, whichever way the signal moves. On to `OC(CN1CCC(Cc2ccc(F)cc2)CC1)c1ccc(Cl)cc1` (stereo not shown) [Eliprodil], for which the AC50 is 19.5 µM. Same read-out and setting: then `CC1(C)C(/C=C(\Cl)C(F)(F)F)C1C(=O)OC(C#N)c1cccc(Oc2ccccc2)c1` (stereo not drawn) [alpha-Cyhalothrin], with 26.1 µM; and `Nc1c(Br)cc(Br)cc1CN[C@H]1CC[C@H](O)CC1` [Ambroxolhydrochloride], with 24.9 µM. The same measure, in the same setting: with `C=C/C(C)=C/C/C=C(\C)CCC=C(C)C` [alpha-Farnesene] the figure was 44.9 µM; with `CO/C=C(/C(=O)OC)c1ccccc1COc1cccc(C(F)(F)F)n1` [Picoxystrobin], 0.276 µM; with `CC1(C)[C@H](C=C(Cl)Cl)[C@H]1C(=O)O[C@H](C#N)c1cccc(Oc2ccccc2)c1` [Cypermethrin], greater than 50 µM.

With `CCCCCCCC/C=C/CCCCCCCC(=O)OCCO` [Polyoxyethylene monoleate], the AC50 came to 81.3 µM. Still for that read-out and setting: with `CC/C=C\CCOC(=O)c1ccccc1` [(3Z)-Hex-3-en-1-yl benzoate] the figure was 73.9 µM. The same measure, in the same setting: then `Cc1cc(C)c(/C=C2\C(=O)Nc3ccccc32)[nH]1` [SU-5416], with 18.1 µM. Same read-out and setting: then `CCCC1O[C@@H]2C[C@H]3[C@@H]4CCC5=CC(=O)C=C[C@]5(C)[C@H]4[C@@H](O)C[C@]3(C)[C@]2(C(=O)CO)O1` (stereo partly shown) [Budesonide], with greater than 50 µM. As for `CCN(CC)CCOCCOC(=O)C1(c2ccccc2)CCCC1` [Carbetapentane], the AC50 came to 11 µM. On the same count and under the same terms, with `CN(C)[C@@H]1C(O)=C(C(N)=O)C(=O)[C@@]2(O)C(O)=C3C(=O)c4c(O)ccc(Cl)c4[C@@](C)(O)[C@H]3C[C@@H]12` [Chlortetracycline hydrochloride] the figure was greater than 20 µM; with `CCCCCOC(=O)COc1cc(N2C(=O)C3=C(CCCC3)C2=O)c(F)cc1Cl` [Flumiclorac-pentyl], 52.5 µM; with `C=C1C[C@@H]2[C@H](CC[C@]3(C)C(=O)CC[C@@H]23)[C@@]2(C)C=CC(=O)C=C12` [Exemestane], 34.6 µM. Still for that read-out and setting: then `CC(C)(C)NC(=O)[C@H]1CC[C@H]2[C@@H]3CC[C@H]4NC(=O)C=C[C@]4(C)[C@H]3CC[C@]12C` [Finasteride], with greater than 20 µM; and `CC(=O)[C@@]1(O)CC[C@H]2[C@@H]3C=C(Cl)C4=CC(=O)CC[C@]4(C)[C@H]3CC[C@@]21C` [Chlormadinone], with 30.7 µM.

As for `Cc1ccc(S(=O)(=O)NC2CCCCC2)cc1` [N-Cyclohexyl-4-methylbenzenesulfonamide], the AC50 was greater than 90 µM. Regarding `CCCCCCCCCCC(=O)O` [Undecanoic acid], the AC50 was determined as 60.2 µM.

Turning to `Clc1ccc(Cn2c(CN3CCCC3)nc3ccccc32)cc1` [Clemizole hydrochloride], the AC50 stood at 13.3 µM.

Turning to `CCCOC(=O)c1ccc(N)cc1` [Risocaine], the AC50 turned out to be 44.3 µM. Consider `Cc1ccc2nc(N)[nH]c(=O)c2c1Sc1ccncc1` [Nolatrexed dihydrochloride], for which the AC50 was 4.76 µM. Still for that read-out and setting: then `C[C@]12CCC(=O)C=C1CC[C@@H]1[C@@H]2CC[C@@]2(C)[C@H]1CC[C@]2(O)C(=O)CO` [Cortodoxone], with 21.8 µM; and `Clc1cc(Cl)c2c(c1)N=C1CCCCCN1C2` [1,3-dichloro-6,7,8,9,10,12-hexahydroazepino[2,1-b]quinazoline hydrochloride (1:1)], with 40.1 µM. `Sc1ccccc1` [Benzenethiol]: the AC50 came to 44.5 µM. On the same count and under the same terms, then `CCCCCc1ccco1` [2-Pentylfuran], with 61.2 µM; and `CC(=O)Oc1ccc(C2(c3ccc(OC(C)=O)cc3)C(=O)Nc3ccccc32)cc1` [Oxyphenisatin acetate], with greater than 50 µM.

As for `COc1ccc(C(CN(C)C)C2(O)CCCCC2)cc1` (stereo not shown) [Venlafaxine hydrochloride], the AC50 was 71 µM. Same read-out and setting: with `C=C(C)C(=O)Nc1ccc(Cl)c(Cl)c1` [Chloranocryl] the figure was 55.5 µM; with `O=C(Oc1ccccc1)c1ccc2ccccc2c1O` [Phenyl 1-hydroxy-2-naphthoate], 84.9 µM. On to `CC(Cc1ccc(C(C)(C)C)cc1)CN1C[C@@H](C)O[C@@H](C)C1` (stereo partly drawn) [(2R,6S)-Fenpropimorph], for which the AC50 is 47.3 µM. On the same count and under the same terms, then `O=C(O)c1cccnc1Nc1cccc(C(F)(F)F)c1` [Niflumic acid], with 20.3 µM; and `COc1ccc(-c2cc(=S)ss2)cc1` [Anethole trithione], with greater than 50 µM. On to `CC(=O)[C@H]1CC[C@H]2[C@@H]3C=CC4=CC(=O)CC[C@@]4(C)[C@@H]3CC[C@]12C` [Dydrogesterone], for which the AC50 was found to be 9.99 µM. Still for that read-out and setting: then `c1ccc(Nc2ccccc2)cc1` [Diphenylamine], with 83.1 µM; and `CCOc1cc([N+](=O)[O-])c(OCC)cc1N1CCOCC1` [4-(2,5-Diethoxy-4-nitrophenyl)morpholine], with 28.4 µM.

With `COC(=O)c1cc(Oc2ccc(Cl)cc2Cl)ccc1[N+](=O)[O-]` [Bifenox], the AC50 worked out at 74 µM. On to `CCCCc1c(C)nc(NCC)nc1OS(=O)(=O)N(C)C` [Bupirimate], for which the AC50 is greater than 90 µM.

The experiment is the same for the next values; noted with them: read-out: Average AC50 (uM) GH3-TRE-Antag, antagonist mode, 1 nM T3, no GH3 cytotoxicity hit, Average AC50 (uM) GH3-TRE-Antag, 24 h.
For the compound `CC(C)n1c(/C=C/[C@H](O)C[C@H](O)CC(=O)O)c(-c2ccc(F)cc2)c2ccccc21` [Fluvastatin sodium], the AC50 was 39.3 µM. Same read-out and setting: with `Nc1c2c(nc3ccccc13)CCCC2` [1,2,3,4-Tetrahydro-9-acridinamine hydrochloride] the figure was 92.1 µM; with `OCCOCCN1CCN(C2=Nc3ccccc3Sc3ccccc32)CC1` [Quetiapine fumarate], 23.5 µM.
